Each structure is given as a SMILES string. This is part of a sample that, as a whole, favours compounds with a hit. Of some 83,000 tested, about 20% had one in any assay.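 The test compound was applied at a single concentration to cells in 96-well plates for 48 hours, and percent growth was recorded.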 Unmarked numbers belong to inactive results. Active and inactive are the calls of the source. How the source made its calls: active means growth percent below 10; inactive means the rest.

From PubChem BioAssay (NCI) come the findings set out here.

Among the test systems are MOLT-4 leukemia; SR leukemia; RPMI-8226 leukemia; OVCAR-8 ovarian; OVCAR-5 ovarian; OVCAR-4 ovarian; SK-OV-3 ovarian; IGROV1 ovarian; OVCAR-3 ovarian; HS 578T breast; NCI/ADR-RES ovarian; T-47D breast; BT-549 breast; MDA-MB-435 melanoma; SW-620 colon; MCF7 breast; HCT-116 colon; HCC-2998 colon; KM12 colon.
Common to all, as to assay: NCI-60 one-dose screen, 48 h (100 = growth as untreated, 0 = no growth, -100 = all killed)
Common to all, as to settings: 10 µM unless noted

Regarding `CCOc1ccccc1C(=O)OCC(Cl)(Cl)Cl`, the growth with MOLT-4 leukemia was 105%; in the experiment on SR leukemia it was 93.9%; in the experiment with RPMI-8226 leukemia, 107%; in the experiment with OVCAR-8 ovarian it was 102%; in the experiment with OVCAR-5 ovarian it was 109%; in the experiment with OVCAR-4 ovarian, 111%. The growth in the experiment on SK-OV-3 ovarian was 106%; in the experiment on IGROV1 ovarian, 106%; in the experiment on OVCAR-3 ovarian, 109%; with HS 578T breast, 97.9%; in the experiment on NCI/ADR-RES ovarian, 108%; in the experiment on T-47D breast it was 90.6%. Further, the growth was 106% in the experiment with BT-549 breast; 107% in the experiment with MDA-MB-435 melanoma; 110% in the experiment on SW-620 colon; 99.4% with MCF7 breast; 105% in the experiment on HCT-116 colon; 101% in the experiment with HCC-2998 colon. The growth in the experiment on KM12 colon is 101%.
For `c1ccc(CSC(c2ccccc2)c2ccccc2)cc1`, the growth was 115% in the experiment with MOLT-4 leukemia; 141% with SR leukemia; 94.2% in the experiment with RPMI-8226 leukemia; 109% with OVCAR-8 ovarian; 104% in the experiment with OVCAR-5 ovarian; 120% in the experiment with OVCAR-4 ovarian. Further, the growth in the experiment on SK-OV-3 ovarian is 123%; in the experiment on IGROV1 ovarian, 107%; with OVCAR-3 ovarian, 119%; with HS 578T breast it was 112%; with NCI/ADR-RES ovarian it was 106%; with T-47D breast, 117%. Also, the growth is 116% in the experiment with BT-549 breast; 114% in the experiment with MDA-MB-435 melanoma; 103% in the experiment with SW-620 colon; 124% with MCF7 breast; 89.8% in the experiment with HCT-116 colon; 107% in the experiment on HCC-2998 colon. Moreover, the growth in the experiment with KM12 colon was 106%.
Regarding `COc1cc2c(cc1OCCCCCn1c(-c3ccco3)nc3ccccc31)N=C[C@@H]1CCCN1C2=O`, the growth in the experiment on MOLT-4 leukemia is 6.41% (active); with SR leukemia, 0.702% (active); in the experiment with RPMI-8226 leukemia it was 28%; in the experiment on OVCAR-8 ovarian, 18.6%; in the experiment on OVCAR-5 ovarian, 7.02% (active); in the experiment with OVCAR-4 ovarian, 11.2%. The growth in the experiment on SK-OV-3 ovarian was 42.3%; in the experiment on IGROV1 ovarian, -59.8% (active); with OVCAR-3 ovarian it was 12.9%; in the experiment with HS 578T breast, 14.7%; with NCI/ADR-RES ovarian, 11.2%; with T-47D breast, 27.8%. The growth in the experiment with BT-549 breast was 18%; in the experiment on MDA-MB-435 melanoma, -48.1% (active); with SW-620 colon it was 15%; in the experiment with MCF7 breast, 13.4%; in the experiment on HCT-116 colon, 14.5%; in the experiment on HCC-2998 colon, -22.3% (active). The growth in the experiment on KM12 colon was 2.44% (active).
Turning to `CCCCCCCC(=O)OCC(=O)[C@]1(O)Cc2c(O)c3c(c(O)c2[C@@H](OC2CC(N)C(O)C(C)O2)C1)C(=O)c1c(OC)cccc1C3=O` (some centres not stated), the growth with MOLT-4 leukemia was -93.1% (active); with SR leukemia, -67.1% (active); with RPMI-8226 leukemia it was -73.6% (active); in the experiment with OVCAR-8 ovarian it was -95% (active); with OVCAR-5 ovarian, -73.9% (active); with OVCAR-4 ovarian, -72.1% (active). For the same compound, the growth in the experiment with SK-OV-3 ovarian is -58.5% (active); in the experiment with IGROV1 ovarian, -66.8% (active); in the experiment on OVCAR-3 ovarian, -100% (active); in the experiment on HS 578T breast, -59.3% (active); with NCI/ADR-RES ovarian it was 50.7%; in the experiment with T-47D breast it was -69.2% (active). For the same compound, the growth in the experiment with BT-549 breast was -84% (active); in the experiment on MDA-MB-435 melanoma it was -80.5% (active); with SW-620 colon it was -62.5% (active); with MCF7 breast it was -94.4% (active); in the experiment on HCT-116 colon it was -73.4% (active); with HCC-2998 colon, -90.1% (active). For the same compound, in the experiment on KM12 colon, the growth is -96.2% (active).
Take `CC(CC1CCCCC1)NCc1ccccc1` (configuration not stated): the growth with MOLT-4 leukemia is 100%; in the experiment with SR leukemia, 105%; in the experiment on RPMI-8226 leukemia, 106%; with OVCAR-8 ovarian, 106%; in the experiment on OVCAR-5 ovarian, 91.1%; in the experiment with OVCAR-4 ovarian, 113%. Further, the growth with SK-OV-3 ovarian is 111%; in the experiment with IGROV1 ovarian, 107%; in the experiment with OVCAR-3 ovarian, 105%; in the experiment on HS 578T breast, 98.5%; in the experiment with NCI/ADR-RES ovarian it was 93.7%; in the experiment on T-47D breast it was 102%. Further, the growth in the experiment with BT-549 breast was 97.7%; in the experiment on MDA-MB-435 melanoma, 103%; with SW-620 colon it was 94%; in the experiment on MCF7 breast, 96.4%; with HCT-116 colon, 96.6%; in the experiment with HCC-2998 colon, 95.3%. Further, the growth with KM12 colon was 101%.
Take `COP(=O)(OC)C(O)c1ccc(Cl)cc1` (configuration not stated): the growth with MOLT-4 leukemia was 119%; in the experiment on SR leukemia, 96.1%; in the experiment with RPMI-8226 leukemia it was 104%; in the experiment with OVCAR-8 ovarian, 108%; in the experiment with OVCAR-5 ovarian, 112%; in the experiment with OVCAR-4 ovarian, 104%. Also, the growth is 111% in the experiment on SK-OV-3 ovarian; 103% in the experiment with IGROV1 ovarian; 94.7% in the experiment on OVCAR-3 ovarian; 94.1% with HS 578T breast; 96.9% in the experiment on NCI/ADR-RES ovarian; 114% with T-47D breast. The growth in the experiment on BT-549 breast is 94.1%; with MDA-MB-435 melanoma it was 100%; in the experiment with SW-620 colon, 101%; in the experiment on MCF7 breast it was 98.4%; in the experiment on HCT-116 colon, 94.7%; in the experiment with HCC-2998 colon, 98.9%. In addition, the growth with KM12 colon was 90%.
For the compound `CSc1nc(Cl)cc(N2CC2)n1`, the growth in the experiment on MOLT-4 leukemia was 108%; in the experiment on SR leukemia, 109%; in the experiment on RPMI-8226 leukemia it was 73.8%; with OVCAR-8 ovarian, 101%; with OVCAR-5 ovarian, 111%; in the experiment with OVCAR-4 ovarian, 114%. Also, the growth was 115% with SK-OV-3 ovarian; 123% with IGROV1 ovarian; 117% with OVCAR-3 ovarian; 110% in the experiment with HS 578T breast; 119% in the experiment on NCI/ADR-RES ovarian; 108% with T-47D breast. The growth in the experiment with BT-549 breast is 111%; in the experiment on MDA-MB-435 melanoma, 116%; with SW-620 colon, 105%; in the experiment on MCF7 breast, 105%; in the experiment with HCT-116 colon, 105%; with HCC-2998 colon, 138%. In addition, the growth in the experiment with KM12 colon was 111%.
As to `O=C(CN1CCN(C(=O)c2ccco2)CC1)Nc1ccc(Cl)cc1C(=O)c1ccccc1Cl`, the growth with MOLT-4 leukemia was 54.2%; with SR leukemia it was 72.7%; in the experiment with RPMI-8226 leukemia it was 53.6%; in the experiment on OVCAR-8 ovarian, 87.1%; in the experiment with OVCAR-5 ovarian, 95.9%; in the experiment on OVCAR-4 ovarian, 87.5%. In addition, the growth in the experiment on SK-OV-3 ovarian was 112%; in the experiment on IGROV1 ovarian, 57.8%; in the experiment with OVCAR-3 ovarian, 115%; with HS 578T breast, 78.3%; in the experiment on NCI/ADR-RES ovarian, 83.4%; in the experiment with T-47D breast, 64.3%. In addition, the growth was 101% with BT-549 breast; 118% with MDA-MB-435 melanoma; 86.8% in the experiment on SW-620 colon; 84.9% with MCF7 breast; 86.8% in the experiment with HCT-116 colon; 97.4% with HCC-2998 colon. Further, the growth in the experiment on KM12 colon is 89.1%.
